For twelve molecules, viability, slope difference and toxicity enhancement factor results are on record in PubChem BioAssay AID741 (SRMLSC, 2007).

Results filed as inconclusive are left out. Active and inactive are the calls of the source. Cut-off read from the data, not from the text of the source: active = toxicity enhancement factor above about 0.054; inconclusive = between about 0.00067 and that limit; inactive = weaker than that.

This experiment in a line: reversers of MRP drug resistance, dose response, cell-based (AID 741). The conditions noted are these: MRP-overexpressing cells, viability with/without cytotoxic drug; slope difference: measured here: slope difference tox minus reversal, stronger effect = higher value; toxicity enhancement factor: stronger effect = higher value; viability: measured here: viability series, compound alone, at 10 µM, stronger effect = lower value.
Turning to `CC1(C)CC(=O)C2=C(C1)N(c1cccc(O)c1)C1=C(C2)C(=O)CC(C)(C)C1`, the viability was 87.2%, the slope difference is 3.34 and the toxicity enhancement factor is 0.0743 (active).

With `COc1ccc(N2C(N)=C(C#N)C(c3cccnc3)C3=C2CC(C)(C)CC3=O)cc1` (stereo unspecified), the toxicity enhancement factor is 0.0615 (active), the viability came out at 63% and the slope difference stood at 2.07.

Regarding `CC(C)CCn1c(=O)c2ccccc2n2c(CN(C)Cc3ccccc3)nnc12`, the viability was determined as 82.3%, the slope difference came out at 2.35 and the toxicity enhancement factor was 0.0598 (active).

With `C=CCSc1nnc2n(CCc3ccccc3)c(=O)c3c4c(sc3n12)COC(C)(C)C4`, the toxicity enhancement factor is 0.116 (active), the slope difference amounted to 3.35 and the viability is 71%.

With `CC(C(=O)O)c1cccc(C(=O)c2ccccc2)c1` (stereo unspecified), the toxicity enhancement factor was -0.0105 (inactive), the slope difference is -1.03 and the viability stood at 92.4%.

As to `COc1ccc2cc(C(c3nnnn3C(C)(C)C)N3CCc4ccccc4C3)c(=O)[nH]c2c1` (stereo unspecified), the slope difference was -0.322, the viability was determined as 76.3% and the toxicity enhancement factor is -0.0045 (inactive).

Take `Cc1oncc1C(=O)Nc1ccc(C(F)(F)F)cc1`: the viability is 96.5%, the slope difference is -0.34 and the toxicity enhancement factor was -0.0035 (inactive).

With `COc1ccc(NC(=O)C2C3C=CC(C3)C2C(=O)NCc2ccccn2)c(OC)c1` (stereo unspecified), the slope difference is -1.73, the toxicity enhancement factor was -0.0167 (inactive) and the viability amounted to 88.7%.

For `CC(C(=O)O)c1ccc(N2Cc3ccccc3C2=O)cc1` (stereo unspecified), the slope difference was -0.182, the toxicity enhancement factor is -0.0019 (inactive) and the viability worked out at 98.6%.

Regarding `O=C(c1ccccc1)c1ccc2n1CCC2C(=O)O` (stereo unspecified), the toxicity enhancement factor was -0.001 (inactive), the viability was 106% and the slope difference was -0.0977.

As to `O=c1[nH]c2ccc(Br)cc2c(-c2ccccc2)c1N1CCOCC1`, the viability was found to be 74.8%, the slope difference is 2.74 and the toxicity enhancement factor was 0.0679 (active).

For `N#CC1=C(N)N(c2ccccc2)C2=C(C(=O)CCC2)C1c1ccccc1` (stereo unspecified), the slope difference is 4.41, the viability turned out to be 70.1% and the toxicity enhancement factor was 0.144 (active).
